According to paper PMC12864922, “TDP-43 directly inhibits mRNA accumulation in neurites through modulation of mRNA stability”:
Whole data set: some 9,900 sequences, median “r (bound/input frequency ratio)” near 0.7, cut for the highest 2% near 6.5. For the sample, the highest values were picked, then their nearest neighbours and some sequences at random.

B1: ENSMUSG00000043670.217|Diras1|25:29;58:70;94:99;102:106;111:115;225:229 (ssRNA)
RNA: GGGAGUUCUACAGUCCGACGAUCGCUUCGAUAUCCGCAUGCUAGGAUGGGGUGUUCUUGCACCACUUACACAUCUUAGUGAGACCACAGUGUAAGUGGCCCACACACACACACGGGGGGGGCACCUAGACAUUGUGCACACACUCAUACGCUCACACAUUUCAGGGGUGGGUGACACAGGCCUGUCUGAUGAGCACCAGGUCUGUUCCAGGCUGUGGCAAGCUGGCUCCUGGCUCAGAAGUGACAAAGCUGCAGUACAGAGGCCUCACACACAGGUCAUCACCUCACAGUGGCUACAGACCAGCUCUUGCGGUCGCACUAGUGUGGAAUUCUCGGGUGUCAAGG
B2: ENSMUSG00000042529.422|Kcnj12|4:9;13:17;29:39;62:67;224:228 (ssRNA)
RNA: GGGAGUUCUACAGUCCGACGAUCGCUUCGAUAUCCGCAUGCUAACAACACACAGGCACACGAGGUCCCAGGCACACACAUACUGAAUGUCAGUGGCUUGGGUGCACACACGAGAGAGAGAGAGAGAGAGAGAGAGAGAGAGAGAGAGAGAGAGAGAGAGAGCUGCACAGGAUGAAGCAGCUGCCCUGAGCCCAUCUGGUGCUGUGCACCUGGUCCUUGUCCAGCCGAGGGCCUGGGGGCAGAAGAACACACCAUAGGGAGGCCCUUCAUACGGUGUCUGCCCUAUGUGAGGUCAUAGAAUGUUCUCUUGCGGUCGCACUAGUGUGGAAUUCUCGGGUGUCAAGG
B3: ENSMUSG00000042529.426|Kcnj12|5:15;38:43;200:204 (ssRNA)
RNA: GGGAGUUCUACAGUCCGACGAUCGCUUCGAUAUCCGCAUGCUACAGGCACACACAUACUGAAUGUCAGUGGCUUGGGUGCACACACGAGAGAGAGAGAGAGAGAGAGAGAGAGAGAGAGAGAGAGAGAGAGAGAGAGCUGCACAGGAUGAAGCAGCUGCCCUGAGCCCAUCUGGUGCUGUGCACCUGGUCCUUGUCCAGCCGAGGGCCUGGGGGCAGAAGAACACACCAUAGGGAGGCCCUUCAUACGGUGUCUGCCCUAUGUGAGGUCAUAGAAUGUUAAAUCUAUUUUAAACGGUGAAACUCUCUUGCGGUCGCACUAGUGUGGAAUUCUCGGGUGUCAAGG
B4: ENSMUSG00000042529.423|Kcnj12|7:11;23:33;56:61;218:222 (ssRNA)
RNA: GGGAGUUCUACAGUCCGACGAUCGCUUCGAUAUCCGCAUGCUAGUGAGGCACACGAGGUCCCAGGCACACACAUACUGAAUGUCAGUGGCUUGGGUGCACACACGAGAGAGAGAGAGAGAGAGAGAGAGAGAGAGAGAGAGAGAGAGAGAGAGAGCUGCACAGGAUGAAGCAGCUGCCCUGAGCCCAUCUGGUGCUGUGCACCUGGUCCUUGUCCAGCCGAGGGCCUGGGGGCAGAAGAACACACCAUAGGGAGGCCCUUCAUACGGUGUCUGCCCUAUGUGAGGUCAUAGAAUGUUAAAUCUCUCUUGCGGUCGCACUAGUGUGGAAUUCUCGGGUGUCAAGG
B5: ENSMUSG00000042529.419|Kcnj12|1:17;22:27;31:35;47:57;80:85;242:246 (ssRNA)
RNA: GGGAGUUCUACAGUCCGACGAUCGCUUCGAUAUCCGCAUGCUACACACACACACACACACAACAACACACAGGCACACGAGGUCCCAGGCACACACAUACUGAAUGUCAGUGGCUUGGGUGCACACACGAGAGAGAGAGAGAGAGAGAGAGAGAGAGAGAGAGAGAGAGAGAGAGAGAGCUGCACAGGAUGAAGCAGCUGCCCUGAGCCCAUCUGGUGCUGUGCACCUGGUCCUUGUCCAGCCGAGGGCCUGGGGGCAGAAGAACACACCAUAGGGAGGCCCUUCAUACGGUGUCUGCCCUAUCUCUUGCGGUCGCACUAGUGUGGAAUUCUCGGGUGUCAAGG
B6: ENSMUSG00000042529.421|Kcnj12|1:5;10:15;19:23;35:45;68:73;230:234 (ssRNA)
RNA: GGGAGUUCUACAGUCCGACGAUCGCUUCGAUAUCCGCAUGCUACACACAACAACACACAGGCACACGAGGUCCCAGGCACACACAUACUGAAUGUCAGUGGCUUGGGUGCACACACGAGAGAGAGAGAGAGAGAGAGAGAGAGAGAGAGAGAGAGAGAGAGAGAGAGCUGCACAGGAUGAAGCAGCUGCCCUGAGCCCAUCUGGUGCUGUGCACCUGGUCCUUGUCCAGCCGAGGGCCUGGGGGCAGAAGAACACACCAUAGGGAGGCCCUUCAUACGGUGUCUGCCCUAUGUGAGGUCAUAGCUCUUGCGGUCGCACUAGUGUGGAAUUCUCGGGUGUCAAGG
B7: ENSMUSG00000042529.424|Kcnj12|1:5;17:27;50:55;212:216 (ssRNA)
RNA: GGGAGUUCUACAGUCCGACGAUCGCUUCGAUAUCCGCAUGCUACACACGAGGUCCCAGGCACACACAUACUGAAUGUCAGUGGCUUGGGUGCACACACGAGAGAGAGAGAGAGAGAGAGAGAGAGAGAGAGAGAGAGAGAGAGAGAGAGCUGCACAGGAUGAAGCAGCUGCCCUGAGCCCAUCUGGUGCUGUGCACCUGGUCCUUGUCCAGCCGAGGGCCUGGGGGCAGAAGAACACACCAUAGGGAGGCCCUUCAUACGGUGUCUGCCCUAUGUGAGGUCAUAGAAUGUUAAAUCUAUUUUACUCUUGCGGUCGCACUAGUGUGGAAUUCUCGGGUGUCAAGG
B8: ENSMUSG00000042529.427|Kcnj12|1:9;32:37;194:198 (ssRNA)
RNA: GGGAGUUCUACAGUCCGACGAUCGCUUCGAUAUCCGCAUGCUACACACAUACUGAAUGUCAGUGGCUUGGGUGCACACACGAGAGAGAGAGAGAGAGAGAGAGAGAGAGAGAGAGAGAGAGAGAGAGAGAGCUGCACAGGAUGAAGCAGCUGCCCUGAGCCCAUCUGGUGCUGUGCACCUGGUCCUUGUCCAGCCGAGGGCCUGGGGGCAGAAGAACACACCAUAGGGAGGCCCUUCAUACGGUGUCUGCCCUAUGUGAGGUCAUAGAAUGUUAAAUCUAUUUUAAACGGUGAAACUGGAGAACUCUUGCGGUCGCACUAGUGUGGAAUUCUCGGGUGUCAAGG
B9: ENSMUSG00000042529.425|Kcnj12|11:21;44:49;206:210 (ssRNA)
RNA: GGGAGUUCUACAGUCCGACGAUCGCUUCGAUAUCCGCAUGCUAAGGUCCCAGGCACACACAUACUGAAUGUCAGUGGCUUGGGUGCACACACGAGAGAGAGAGAGAGAGAGAGAGAGAGAGAGAGAGAGAGAGAGAGAGAGAGCUGCACAGGAUGAAGCAGCUGCCCUGAGCCCAUCUGGUGCUGUGCACCUGGUCCUUGUCCAGCCGAGGGCCUGGGGGCAGAAGAACACACCAUAGGGAGGCCCUUCAUACGGUGUCUGCCCUAUGUGAGGUCAUAGAAUGUUAAAUCUAUUUUAAACGGUCUCUUGCGGUCGCACUAGUGUGGAAUUCUCGGGUGUCAAGG
B10: ENSMUSG00000042529.420|Kcnj12|1:11;16:21;25:29;41:51;74:79;236:240 (ssRNA)
RNA: GGGAGUUCUACAGUCCGACGAUCGCUUCGAUAUCCGCAUGCUACACACACACACAACAACACACAGGCACACGAGGUCCCAGGCACACACAUACUGAAUGUCAGUGGCUUGGGUGCACACACGAGAGAGAGAGAGAGAGAGAGAGAGAGAGAGAGAGAGAGAGAGAGAGAGAGCUGCACAGGAUGAAGCAGCUGCCCUGAGCCCAUCUGGUGCUGUGCACCUGGUCCUUGUCCAGCCGAGGGCCUGGGGGCAGAAGAACACACCAUAGGGAGGCCCUUCAUACGGUGUCUGCCCUAUGUGAGGCUCUUGCGGUCGCACUAGUGUGGAAUUCUCGGGUGUCAAGG

The binders below were run against TDP-43 (Homo sapiens, UniProt Q13148 1-414) (assay: RNA Bind-n-Seq with designed 260-mer pool; 25 mM Tris-HCl, 150 mM KCl, 3 mM MgCl2, BSA (printed 500 mg/mL), 20 units/mL SUPERase IN; pH not stated; 500 nM RNA pool, 1 h, 4 C; TDP-43 5, 50, 500 nM; high values mean tight binding). Conditions: protein: recombinant; tags: SBP (GST cleaved off with PreScission; pGEX-GST-SBP).
Chain of TDP-43 (Q13148 whole entry): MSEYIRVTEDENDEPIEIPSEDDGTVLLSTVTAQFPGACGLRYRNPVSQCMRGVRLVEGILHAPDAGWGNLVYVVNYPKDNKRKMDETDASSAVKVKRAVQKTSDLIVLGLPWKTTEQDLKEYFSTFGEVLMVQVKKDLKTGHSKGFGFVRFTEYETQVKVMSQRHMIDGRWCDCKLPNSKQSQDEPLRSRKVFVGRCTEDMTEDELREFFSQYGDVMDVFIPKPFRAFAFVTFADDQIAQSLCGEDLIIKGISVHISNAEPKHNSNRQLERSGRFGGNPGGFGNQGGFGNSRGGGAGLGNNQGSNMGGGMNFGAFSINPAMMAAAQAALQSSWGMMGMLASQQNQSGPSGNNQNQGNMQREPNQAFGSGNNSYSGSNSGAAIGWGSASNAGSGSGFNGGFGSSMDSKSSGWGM
How it was run: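 For each oligo, R gives binding as its mapped-read-normalized abundance after pulldown divided by its abundance in input. Bead-captured SBP-tagged TDP-43 (5, 50 or 500 nM) was incubated with 500 nM of an in vitro-transcribed 260-nt 3′ UTR oligo pool for 1 h at 4 °C in 25 mM Tris-HCl, 150 mM KCl, 3 mM MgCl2, BSA and SUPERase IN on streptavidin beads. Washed, biotin-eluted RNA was reverse transcribed, PCR-amplified and sequenced.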

**Q.** Which binding signal does the source give for B1 here?
**A.** 0.883 R (bound/input frequency ratio)

**Q.** With B2 as the binder, how does the binding signal read?
**A.** 6.32 R (bound/input frequency ratio)

**Q.** With B3 as the binder, how does the binding signal read?
**A.** 5.67 R (bound/input frequency ratio)

**Q.** Which binding signal does the source give for B4 here?
**A.** 7.58 R (bound/input frequency ratio)

**Q.** B5 was tested. Which binding signal did it give?
**A.** 6.45 R (bound/input frequency ratio)

**Q.** How did the binding signal turn out when B6 was run?
**A.** 7.21 R (bound/input frequency ratio)

**Q.** How did the binding signal turn out when B7 was run?
**A.** 6.55 R (bound/input frequency ratio)

**Q.** With B8 as the binder, how does the binding signal read?
**A.** 5.49 R (bound/input frequency ratio)

**Q.** Which binding signal does the source give for B9 here?
**A.** 6.2 R (bound/input frequency ratio)

**Q.** With B10 as the binder, how does the binding signal read?
**A.** 4.97 R (bound/input frequency ratio)
